CHX counter – counter-screen hit for Shiga toxin inhibitors, cycloheximide | cell reporter, cycloheximide protein synthesis inhibition counterscreen | max response, % | 12% of 300,000 active; in the data active = max response mostly above about 13%, no sharp cut-off; inactive = mostly below about 14%; note: read at 38.3 µM for the half of the compounds with a filed dose; 0% is about no effect
Lassa entry inh – Lassa virus entry inhibition | 1.2% of 300,000 active | Potency, µM (series often up to 37.9 µM), without a hit: at the highest dose activity change, negative = inhibition, most hits filed as inhibitors | Lassa virus pseudotype entry inhibition, cell reporter | AID 540256; calls by dose curve; tested in HEK293 cells; note: potency is the fitted concentration of half-maximal effect; % is set by controls: 0 for no effect and ±100 for the full control effect; nearly all actives have a fitted effect of over 50% in size
Pf growth 96h – P. falciparum growth inhibition at 96 hour, primary screen for plastid delayed-death inhibitors; 6.9% of 320,000 active; P. falciparum luciferase reporter growth, 96 h; Potency, µM (series often up to 28.7 µM), for inactives: top-dose activity change, negative = inhibition, usual class: inhibitors; note: potency is the fitted concentration of half-maximal effect; % is set by controls: 0 for no effect and ±100 for the full control effect
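Two-generation exposure (96 h) targets delayed-death phenotype. Reporter parasites carrying integrated firefly luciferase, in red cells at 2% hematocrit and 0.05% parasitemia final, kept at 37 C, 5% CO2; luminescence loss indicates inhibition.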
Shiga toxin inh – inhibitors of Shiga toxin in Vero cells; Vero cells, Shiga toxin protein synthesis inhibition reporter; inhibition, % at 38.7 µM; 9.2% of 290,000 active; AID 2315; in the data active = inhibition mostly above about 28%, no sharp cut-off; inactive = mostly below about 43%; note: 0% is about no effect
Marburg entry inh – Marburg virus entry inhibition; AID 540276; Marburg virus pseudotyped entry inhibition, cell reporter; 1.8% of 300,000 active; Potency, µM (top dose mostly 37.8 µM), without a hit: top-dose activity change, negative = inhibition, usual class: inhibitors; calls by dose curve; tested in HEK293 cells; note: potency is the fitted concentration of half-maximal effect; % is set by controls: 0 for no effect and ±100 for the full control effect
Pf growth 48h – P. falciparum growth inhibition at 48 hours (one generation) | P. falciparum luciferase growth in erythrocytes, 48 h | Potency, µM (doses to about 28.7 µM), for inactives: at the highest dose activity change, negative = inhibition, actives largely listed as inhibitors | 5.9% of 310,000 active | AID 504832; note: potency is the fitted concentration of half-maximal effect; % is set by controls: 0 for no effect and ±100 for the full control effect
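Cell-based growth assay: transgenic P. falciparum expressing firefly luciferase, cultured in red cells within RPMI 1640 containing 0.5% w/v Albumax, 24 mM bicarbonate and gentamycin. A drop in luciferase activity indicates inhibition.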
Active calls of the source: *; u = inconclusive; x = not tested or not shown; [ ] = remark or other dose. In the library only some 19% were active in any assay of this set; here they are far more common. Unless noted, calls come from the whole dose curve; as a rule, active = well fitted inhibition curve with a large enough effect; inconclusive = small, poorly fitted or top-dose-only effect, or another doubt; inactive = no such curve, though single readings can be large or run the other way.

SMILES	CHX counter	Lassa entry inh	Pf growth 96h	Shiga toxin inh	Marburg entry inh	Pf growth 48h
C=C(C)CSc1nnc2[nH]c(=O)cc(N)n12	x	6%	x	x	-5%	x
CCc1cc(C(=O)Nc2ccccc2N2CCOCC2)sc1C	x	1%	u	x	3%	-1%
NC(=O)CC1C(=O)N(c2ccccc2)C(=S)N1NC(=O)c1ccc(Br)cc1 (configuration not stated)	29*	2%[46.1 µM]	37%	55*	u	x
O=C(Cc1ccccc1)Nc1ccc(C(=O)NCC2COc3ccccc3O2)cc1 (configuration not stated)	0	u	0%	-7	u	2%
COc1ccc2c(c1)Sc1ccccc1N2	31*	12%	u	29	-13%[46.1 µM]	-9%
CCOc1ccc(CCNC(=O)C2=C(C)C(=O)OC23CCC(C)CC3)cc1 (configuration not stated)	-2	-27%	10µM*	-8	14%	-4%
CCCc1cc(=O)n2[nH]c(NCc3ccc(Cl)cc3Cl)nc2n1	1	-2%	80%	17	7%	34%
COC(=O)CN(c1cc(Cl)ccc1OC)S(=O)(=O)c1ccc(C)cc1	1	-15%	-14%	3	u	2.1µM*
COc1ccc(NC(=O)CSc2nnc(-c3ccco3)n2C)cc1	-2	27%	6.6µM*	19	4%	-19%
Cc1ccc(Oc2coc3cc(OC(=O)c4cccs4)ccc3c2=O)cc1	15	-3%	2%	16	u	41%
CCOc1cccc(C(=O)N2CCC(c3nc4ccccc4s3)CC2)c1	x	4%[46.1 µM]	x	x	1%[46.1 µM]	x
O=C(Nc1nc2ccc(F)cc2s1)Oc1ccccc1	9	16%[46.1 µM]	0%	34	2%[46.1 µM]	5%
O=C(Nc1ccccc1C(=O)O)c1ccc(NC(=O)C2CC2)cc1	1	u	u	-18	5µM*	29%
O=C(NCc1cccnc1)c1noc2c1CCCCC2	4	24%	43%	55	27%	12%
Cc1cccc(Oc2ccc(NC(=O)C3=CC=CN4CCS(=O)(=O)N=C34)cc2)c1	x	x	12µM*	x	x	u
COc1ccc(CNC(=O)c2ccccc2[N+](=O)[O-])cc1	-2	9%	161%	-7	u	64%
CCOC(=O)N1CCC(NC(=O)c2oc3c(c2C)-c2[nH]ncc2CC3)CC1	-4	8%	8.3µM*	1	9%	x
Cn1c(=NC(=O)c2ccco2)sc2ccccc21	32*	x	116%	53*	u	63%
O=C(Nc1nc2c(Cl)cccc2s1)c1ccc([N+](=O)[O-])o1	2	3%	39%	x	u	-25%
O=C(Nc1ccccc1C(=O)N1CCCC1)c1ccc(Cl)cc1Cl	3	x	12µM*	-7	-13%[46.1 µM]	18%
CCOc1ccc(CCNC(=O)CN2C(=O)CCSc3ccccc32)cc1OCC	-2	0%[46.1 µM]	0.19µM*	-12	8%[46.1 µM]	0%
Nc1ccc(-c2nc3cc(N)ccc3o2)cc1	38*	x	-18%	38*	x	48%
O=c1cc(-c2ccccc2)c2c(O)cc(O)cc2o1	-2	x	-24%	x	x	21%
CCOc1ccc(C(C)C)cc1S(=O)(=O)Nc1ccc(Cl)cn1	-1	1%	x	-5	23%	-6%
Cc1cc(Cl)cc(C)c1OCCOCCNCc1ccccc1	-4	x	15µM*	x	x	u
Cc1cnc(NC(=O)COc2ccc3c(c2)CCC3)s1	60*	x	u	61*	x	241%
O=C(O)/C(=C\c1cn(-c2ccccc2)nc1-c1ccc(Cl)cc1)NC(=O)c1ccccc1	-7	x	-4%	-8	x	-6%
Cc1ccc(CS(=O)(=O)CC(C)(O)c2ccc(Cl)cc2)cc1 (configuration not stated)	2	u	-3%	12	23%[46.1 µM]	-15%
